According to PubChem BioAssay (NCATS):
Results filed as inconclusive are left out. A number with no mark means an inactive call. Active and inactive are the calls of the source. Calls come from the whole dose curve; as a rule, active = well fitted cell-killing curve with a large enough effect; inconclusive = small, poorly fitted or top-dose-only effect, or effect the other way; inactive = no such curve, though single readings can be large or run the other way.

How the values were obtained:
[1] = Viability qHTS for spleen associated tyrosine kinase inhibitor (SYKi) naive MV4-11 cells (AID 1963823); conditions: MV4-11 AML viability, CellTiter-Glo luminescence, 72 h; series mostly up to 45 µM; note: nearly all actives have a fitted effect of over 40% in size
How it was run: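 Cells: MV4-11, SYK inhibitor naive, 500 per well. Treatment: library compounds, 72 hr, 37 C, 5% CO2. Read-out: CellTiter-Glo luminescence after 10 min RT.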

[2] = Viability qHTS for spleen associated tyrosine kinase inhibitor (SYKi) drug resistant MV4-11 cells (AID 1963824); conditions: SYKi-resistant MV4-11 viability, CellTiter-Glo, 72 h; series mostly up to 45 µM; note: nearly all actives have a fitted effect of over 35% in size
How it was run: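 SYK inhibitor-resistant MV4-11 AML cells, 500 per well, added to predispensed compounds and incubated 72 hr at 37 C, 5% CO2. Viability measured by CellTiter-Glo luminescence after 10 min at room temperature.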
Potency is the fitted concentration of half-maximal effect.

Compound | Potency [1] | Potency [2] | viability (% of control) [1] | viability, % of control [2]
COc1c2ccoc2nc2c(OC)c(O[C@@H]3O[C@@H](C)[C@H](O)[C@@H](O[C@@H]4O[C@H](CO)[C@@H](O)[C@H](O)[C@H]4O)[C@H]3OC(C)=O)ccc12 | inactive | inactive | – | –
CCN(CC)CCN(Cc1ccc(-c2ccc(C(F)(F)F)cc2)cc1)C(=O)Cn1c(SCc2ccc(F)cc2)nc(=O)c2c1CCC2 | 2910 nM (active) | 3260 nM (active) | – | –
CCN(CC)CCNc1ccc2ncn3c4ccc(O)cc4c(=O)c1c23 | 164 nM (active) | 291 nM (active) | – | –
C[C@@H]1O[C@@H](OC2C(O[C@H]3[C@H](O[C@H]4CC[C@@]5(C)C(CC[C@]6(C)C5CC=C5C7CC(C)(C)CC(O)[C@]7(C)CC[C@]56C)C4(C)C)O[C@H](C(=O)O)[C@@H](O)[C@@H]3O)OC(CO)C(O)C2O)[C@H](O)[C@H](O)[C@H]1O (stereo partly drawn) | – | – | 84.2% [at 9.25 µM] | 97.3% [at 9.25 µM]
CC(=O)[C@@H]1C[C@H](C(C)(C)O[C@@H]2O[C@H](CO)[C@@H](O)[C@H](O)[C@H]2O)CC[C@@]2(CO)OC(=O)C[C@@H]12 | inactive | inactive | – | –
CC(=O)OC1C[C@]2(C)C(O)CC(C)=C[C@H](OC(=O)c3ccc(O)cc3)C2[C@]1(O)C(C)C (stereo partly drawn) | inactive | 6320 nM (active) | – | –
CC1(C)CC[C@]2(C(=O)OC3OC(CO)C(O)C(O)C3O)CC[C@]3(C)C(=CCC4[C@@]5(C)CC[C@H](OC6OC(C(=O)O)C(O)C(O)C6O)C(CO)(CO)C5CC[C@]43C)[C@@H]2C1 (stereo partly drawn) | 693 nM (active) | 438 nM (active) | – | –
CC1CCC2(C(=O)OC3OC(COC4OC(CO)C(O)C(O)C4O)C(O)C(O)C3O)CCC3(C)C(=CCC4C5(C)CCC(O)C(C)(C(=O)O)C5CCC43C)C2C1(C)O (stereo not drawn) | – | – | 98.4% [at 9.25 µM] | 98.8% [at 9.25 µM]
CC(=O)N[C@H](Cc1ccc2ccccc2c1)C(=O)N[C@H](Cc1ccc(Cl)cc1)C(=O)N[C@H](Cc1cccnc1)C(=O)N[C@@H](CO)C(=O)N[C@@H](Cc1ccc(O)cc1)C(=O)N[C@H](CCCNC(N)=O)C(=O)N[C@@H](CC(C)C)C(=O)N[C@@H](CCCN=C(N)N)C(=O)N1CCC[C@H]1C(=O)N[C@H](C)C(N)=O | inactive | inactive | – | –
O=C(OC1CN2CCC1CC2)N1CCc2ccccc2C1c1ccccc1 (stereo not drawn) | 18400 nM (active) | 18400 nM (active) | – | –
COC(=O)CC1OC(C)C2=C(O)c3c(O)cccc3C(=O)C23OC13 (stereo not drawn) | 1140 nM (active) | 570 nM (active) | – | –
COc1cc(C(=O)NC2CCN(C)CC2)c(F)cc1Nc1ncc2c(n1)N(C1CCCC1)CC(F)(F)C(=O)N2C | 20.6 nM (active) | 9.2 nM (active) | – | –
CC1OC(OC2C(C)OC(OC3C(OC(=O)/C=C/c4ccc(O)cc4)C(CO)OC(OC4(COC(=O)/C=C/c5ccc(O)cc5)OC(CO)C(O)C4O)C3OC3OCC(O)(CO)C3O)C(O)C2O)C(O)C(O)C1O (stereo not drawn) | – | – | 86.5% [at 9.25 µM] | 112% [at 9.25 µM]
CC(C#N)C(C)O[C@@H]1O[C@H](CO)[C@@H](O)[C@H](O)[C@H]1O (stereo partly drawn) | inactive | inactive | – | –
COc1c(OC2OC(CO)C(O)C(O)C2O)ccc(O)c1C(=O)OCc1ccccc1O[C@@H]1O[C@H](CO)[C@@H](O)[C@H](O)[C@H]1O (stereo partly drawn) | inactive | inactive | – | –
CNC1CN(c2ccc3c(=O)c(C(=O)O)cn(-c4nccs4)c3n2)CC1OC (stereo not drawn) | 422 nM (active) | 376 nM (active) | – | –
CC(=O)O[C@@H]1[C@H](O[C@@H]2O[C@H](CO)[C@@H](O)[C@H](O)[C@H]2O)[C@@H](O[C@@H]2O[C@@H](C)[C@H](O)[C@@H](O[C@@H]3O[C@H](CO)[C@@H](O)[C@H](O)[C@H]3O)[C@H]2O)[C@H](OC(=O)C23CCC4(C)C(=CCC5C6(C)CC(O)C(O[C@@H]7O[C@H](C(=O)O)[C@@H](O)[C@H](O)[C@H]7O)C(C)(C(=O)O)C6CCC54C)C2CC(C)(C)CC3O)O[C@@H]1C (stereo partly drawn) | – | – | 92% [at 9.25 µM] | 102% [at 9.25 µM]
Cc1coc2c1CC1OC1(C)CCC1OC1(C)C2 (stereo not drawn) | inactive | inactive | – | –
CCC1=CC2CN(C1)Cc1c([nH]c3ccccc13)[C@@](C(=O)OC)(c1cc3c(cc1OC)N(C)[C@H]1[C@@](O)(C(=O)OC)[C@H](OC(C)=O)[C@]4(CC)C=CCN5CC[C@]31[C@@H]54)C2 (stereo partly drawn) | 25.2 nM (active) | 12.6 nM (active) | – | –
